Measured values from PubChem BioAssay (EPA / NIEHS).
Several values for one entry are separate records, joined by “and”; a condition that tells them apart may be missing. Identical values can stand only once. Some structures have more than one record in an assay (separate samples or runs), and their calls can disagree. Activity calls are given as the source filed them. Rule for the calls: active = hit-call score of the fitted dose curve at least 0.9, where 1 is the maximum; inactive = score below 0.9.

assay: BSK_hDFCGF_SRB: Viability Assessment in the BioMAP Diversity Plus: hDFCGF Assay (AID 2283061); conditions: primary human foreskin fibroblasts
Protocol: BSK_hDFCGF is a cell-based, multiplexed-readout assay that uses foreskin fibroblast, a human skin primary cell, with measurements taken at 24 hours after chemical dosing in a 96-well plate.BSK_hDFCGF_SRB is an assay component measured in the BSK_hDFCGF assay. It measures 0.1% sulforhodamine related to cell death using Sulforhodamine staining technology.Data from the assay component BSK_hDFCGF_SRB was analyzed into 1 assay endpoint. This assay endpoint, BSK_hDFCGF_SRB, was analyzed with bidirectional fitting relative to DMSO as the negative control and baseline of activity. Using a type of viability reporter, gain or loss-of-signal activity can be used to understand changes in the signaling. Furthermore, this assay endpoint can be referred to as a primary readout, because this assay has produced multiple assay endpoints where this one serves a signaling function. To generalize the intended target to other relatable targets, this assay endpoint is annotated to the cell morphology intended target family, where the subfamily is cell conformation.
The levels of cell surface (or secreted, indicated by the prefix "s") biomarker endpoints were measured by ELISA. Overt cytotoxicity to cells in confluent adherent cultures (all systems other than the BT system) was assessed by measuring total protein levels using sulforhodamine B (SRB) staining in parallel cultures at the time of biomarker measurements, indicated as SRB endpoints. For proliferation assays for adherent cell types, individual cell types are cultured at sub-confluence and relative cell numbers quantified by SRB staining at time points optimized for each system (48 h: 3C and CASM3C systems; 72 h: BT and HDF3CGF systems; 96 h: SAg system). SRB was performed by staining cells with 0.1% SRB after fixation with 10% TCA and reading wells at 560 nm.Viability and proliferation of PBMC (T cells) was quantified by Alamar Blue reduction for the SAg and BT systems. For PBMC viability (referred to as PBMC Cytotoxicity within the assay endpoint names), cells were plated (75,000/well in a 96-well plate) and then chemical samples added for 1 h before addition of activators, SEB and TSST-1 (20 ng/mL final concentration each). Cells were incubated for 90 h. Then, Alamar Blue (20 uL/well) (Invitrogen, Cat DAL1100) was added for 6 h, and the plates were read with a fluorescence microplate reader at 546/580 nm (excitation/emission). For PBMC proliferation, cells were plated and activated as above but incubated for only 16 h prior to addition of Alamar Blue. Plates were read after 6 h.

| Compound | outcome | AC50 |
| --- | --- | --- |
| CCCCOCCOCCOC(=O)CCCCC(=O)OCCOCCOCCCC | inactive | – |
| O=C(O)C(F)(F)C(F)(F)C(F)(F)C(F)(F)C(F)(F)C(F)(F)C(F)(F)C(F)(F)C(F)(F)C(F)F | – | 54 µM (active) and 7.25 µM (active) |
| CCCCCCOC(=O)c1ccccc1O | – | 40 µM (active) and 44.8 µM (active) |
| CC(C)(C)C(=O)CC(=O)C(F)(F)C(F)(F)C(F)(F)F | inactive | – |
| C=CC(F)(F)C(F)(F)C(F)(F)C(F)(F)C(F)(F)C(F)(F)C(F)(F)C(F)(F)C=C | inactive | 3.33 µM (active) |
| FC(F)(F)C(F)(F)C(F)(F)CI | inactive | – |
| N=C(N)C(F)(F)C(F)(F)C(F)(F)C(F)(F)C(F)(F)C(F)(F)C(F)(F)F | inactive | 54.4 µM (active) |
| O=C(O)C(F)(F)C(F)(F)C(F)F | inactive | – |
| Nc1ccc([N+](=O)[O-])cc1O | inactive | – |
| C=CC(=O)OCC(F)(F)C(F)(F)C(F)(F)C(F)(F)COC(=O)C=C | – | 8.52 µM (active) and 8.25 µM (active) |
| OCC(F)(F)C(F)(F)C(F)(F)C(F)(F)C(F)(F)C(F)(F)F | inactive | 45.4 µM (active) |
| FC(F)(F)C(F)(F)C(F)(F)C(F)(F)C(F)(F)CCI | inactive | – |
| OCC(F)(F)C(F)(F)C(F)(F)F | inactive | – |
| FC(F)(F)C(F)(F)C(F)(F)C(F)(F)C(F)(F)C(F)(F)C(F)(F)C(F)(F)CCS | inactive | – |
| O=C(O)C(F)(F)C(F)(F)C(F)(F)C(F)(F)C(F)(F)C(F)(F)C(F)(F)C(F)(F)Cl | – | 47.7 µM (active) and 49.2 µM (active) |
| CCCCCCCOC(=O)c1ccccc1C(=O)OCCCCCCC | inactive | – |
| O=C(O)C(F)(F)C(F)(F)C(F)(F)F | inactive | – |

| Compound | outcome | AC50 |
| --- | --- | --- |
| CCO[Si](CCC(F)(F)C(F)(F)C(F)(F)C(F)(F)C(F)(F)C(F)(F)F)(OCC)OCC | inactive | – |
| FC(F)(F)C(F)(F)C(F)(F)C(F)(F)C(F)(F)C(F)(F)CC1CO1 (stereo not given) | inactive | – |
| O=C(O)C(F)(F)C(F)(F)C(F)(F)C(F)(F)F | inactive | – |
| FC(F)(F)C(F)(F)C(F)(F)N(C(F)(F)C(F)(F)C(F)(F)F)C(F)(F)C(F)(F)C(F)(F)F | inactive | – |
| O=C(CC(=O)C(F)(F)C(F)(F)F)C(F)(F)F | inactive | – |
| COC(=O)CCC(F)(F)C(F)(F)C(F)(F)C(F)(F)F | inactive | 30 µM (active) |
| CO[Si](OC)(c1ccccc1)c1ccccc1 | – | 36 µM (active) |
| O=C(O)C(F)(F)C(F)(F)C(F)(F)C(F)(F)C(F)(F)C(F)(F)C(F)(F)C(F)(F)C(F)(F)C(F)(F)C(F)(F)C(F)(F)C(F)(F)F | inactive | – |
| FC(F)(F)C(F)(F)C(F)(F)C(F)(F)C(F)(F)C(F)(F)C(F)(F)C(F)(F)F | inactive | – |
| O=C(Cl)C(F)(F)C(F)(F)C(F)(F)C(F)(F)C(F)(F)C(F)(F)C(F)(F)C(F)(F)F | – | 8.08 µM (active) and 15.7 µM (active) and 10.9 µM (active) |
| Cc1ccc(S(=O)(=O)OCC(F)(F)C(F)(F)C(F)(F)C(F)(F)C(F)(F)C(F)F)cc1 | inactive | – |
| FC(F)(F)C(F)(F)C(F)(F)C(F)(F)C(F)(F)C(F)(F)C(F)(F)Br | inactive | – |
| O=C(O)C(F)(F)C(F)(F)C(F)(F)C(F)(F)C(F)(F)C(F)(F)C(F)(F)C(F)(F)C(F)(F)C(F)(F)C(F)(F)C(F)(F)F | inactive | 6.27 µM (active) |
| OCCCC(F)(F)C(F)(F)C(F)(F)C(F)(F)C(F)(F)C(F)(F)C(F)(F)F | – | 18.3 µM (active) and 17.2 µM (active) |
| FC1CC(F)(F)C(F)(F)C1(F)F (stereo not given) | inactive | 21.1 µM (active) |
| CCCCNc1ccccc1 | inactive | – |
| O[Si](c1ccccc1)(c1ccccc1)c1ccccc1 | – | 5.35 µM (active) |
